PubChem BioAssay (NCI)
Compounds without any hit were thinned out: in the full panel of roughly 79,000, 15% have a hit. The source made the active and inactive calls. Cut-off read from the data, not from the text of the source: active = growth inhibition above about 70%; inactive = the rest.

Legend:
[1] = NCI Yeast Anticancer Drug Screen. Data for the wt1 strain (AID 149);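 note: 0% = growth of vehicle-treated wt1 cultures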; conditions: S. cerevisiae wt1 strain (SPY 50644) growth inhibition, active compounds read high
How it was run: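 Growth inhibition read against vehicle controls after compound exposure of the wt1 yeast strain.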

[2] = NCI Yeast Anticancer Drug Screen. Data for the rad50EPP+ strain (AID 151);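 note: 0% = growth of vehicle-treated control cultures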; conditions: S. cerevisiae rad50 mutant strain, active compounds read high
How it was run: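 Genetically defined yeast (rad50EPP+, DNA damage repair alteration) is grown with compound, and inhibition of growth is expressed relative to vehicle-treated controls.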

[3] = NCI Yeast Anticancer Drug Screen. Data for the mgt1 strain (AID 153); conditions: S. cerevisiae mgt1 mutant growth inhibition, active compounds read high
How it was run: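 In the mgt1 strain, test compounds were added and growth inhibition was determined relative to vehicle-treated controls.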

[4] = NCI Yeast Anticancer Drug Screen. Data for the rad50 strain (AID 155);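 note: 0% = growth of vehicle-only cultures of the same strain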; conditions: S. cerevisiae rad50 strain growth inhibition, active compounds read high
How it was run: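 Readout: growth inhibition relative to vehicle-treated cultures. Compound exposure was carried out in a genetically defined yeast strain deficient in DNA damage repair.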

[5] = NCI Yeast Anticancer Drug Screen. Data for the mec2-1 strain (AID 157); conditions: S. cerevisiae mec2-1 strain, active compounds read high
How it was run: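 Each compound was tested on mec2-1 yeast, a strain altered in DNA damage repair or cell cycle control. Growth inhibition is reported relative to vehicle.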

[6] = NCI Yeast Anticancer Drug Screen. Data for the rad14 strain (AID 159);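 note: 0% = growth of vehicle-treated control cultures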; conditions: S. cerevisiae rad14 strain growth inhibition, active compounds read high
How it was run: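 Growth inhibition vs vehicle controls; genetically altered yeast strain (DNA damage repair defect) treated with test compounds.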

[7] = NCI Yeast Anticancer Drug Screen. Data for the sgs1 mgt1 strain (AID 161);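 note: 0% = growth of cultures given vehicle only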; conditions: S. cerevisiae sgs1 mgt1 strain, active compounds read high
How it was run: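 Test agents were incubated with a DNA-repair-mutant yeast strain. Growth was then read and compared against vehicle-treated controls.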

[8] = NCI Yeast Anticancer Drug Screen. Data for the CLN2oe strain (AID 163);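 note: 0% = growth of vehicle-only control cultures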; conditions: S. cerevisiae CLN2oe strain, active compounds read high
How it was run: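 First, the altered yeast strain was treated with each compound; second, its growth was measured; finally, inhibition was derived by comparison with vehicle controls.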

[9] = NCI Yeast Anticancer Drug Screen. Data for the cln2 rad14 strain (AID 165);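 note: 0% = growth equal to vehicle treated cultures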; conditions: S. cerevisiae cln2 rad14 strain, active compounds read high
How it was run: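 Test compounds were added to cln2 rad14 yeast cultures; inhibition of growth was then determined by comparison with vehicle treatment.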

[10] = NCI Yeast Anticancer Drug Screen. Data for the bub3 strain (AID 167); conditions: S. cerevisiae bub3 mutant strain, active compounds read high
How it was run: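 Readout: yeast growth inhibition, expressed relative to vehicle-only wells. The test organism is a mutant strain from a panel with lesions in DNA repair or checkpoint genes.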

[11] = NCI Yeast Anticancer Drug Screen. Data for the wt2 strain (AID 169);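 note: 0% = growth of vehicle-treated yeast cultures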; conditions: S. cerevisiae wt2 strain growth inhibition, active compounds read high
How it was run: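 The panel's yeast strains carry defined changes in DNA repair or cell cycle genes. Each strain is grown with compound, and growth loss is scored relative to vehicle.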

[12] = NCI Yeast Anticancer Drug Screen. Data for the mlh1 strain (AID 171);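 note: 0% = growth of vehicle-treated control cultures of the same strain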; conditions: S. cerevisiae mlh1 strain growth inhibition, active compounds read high
How it was run: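 Inhibition values reflect reduced yeast growth in the presence of compound, referenced to vehicle controls, using a strain chosen for its alteration in DNA repair or cell cycle control.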

[13] = NCI Yeast Anticancer Drug Screen. Data for the sgs1 strain (AID 173);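 note: 0% = growth of vehicle-only control cultures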; conditions: S. cerevisiae sgs1 mutant, active compounds read high
How it was run: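 Vehicle-treated cultures served as reference for growth inhibition of a yeast strain altered in DNA damage repair or cell cycle control after compound exposure.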

[14] = NCI Yeast Anticancer Drug Screen. Data for the mlh1 rad18 strain (AID 175); conditions: S. cerevisiae mlh1 rad18 strain growth inhibition, active compounds read high
How it was run: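 Inhibition values reflect reduced growth of mutant yeast versus vehicle-treated controls following compound exposure; the mutations affect DNA damage repair.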

[15] = NCI Yeast Anticancer Drug Screen. Data for the rad18 strain (AID 177); conditions: S. cerevisiae rad18 mutant growth inhibition, active compounds read high
How it was run: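 Steps: expose repair-mutant yeast to compound; measure growth; express as inhibition relative to vehicle control.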

[16] = at 5.0 µM (retest, dose inferred, filed as 0.5)
[17] = at 50.0 µM (retest, dose inferred, filed as 5.0)

Measured: growth inhibition

Cc1ccc(C(C)C)c(C(=C2C=CC(=[N+](C)C)C=C2)c2c(C(C)C)ccc(C)c2O)c1O
active: [1]; at 11.0 µM 98% | [1]; at 33.0 µM 95% | [1]; at 100.0 µM 86% | [3]; at 11.0 µM 98% | [3]; at 33.0 µM 94% | [3]; at 100.0 µM 85% | [4]; [16] 84% | [4]; at 11.0 µM 97% | [4]; at 33.0 µM 93% | [4]; [17] 93% | [4]; at 50.0 µM 96.7% | [4]; at 100.0 µM 81% | [5]; at 11.0 µM 98% | [5]; at 33.0 µM 96% | [5]; [17] 96% | [5]; at 50.0 µM 97.5% | [5]; at 100.0 µM 88% | [6]; at 11.0 µM 98% | [6]; at 33.0 µM 94% | [6]; at 100.0 µM 85% | [7]; [17] 96% | [7]; at 50.0 µM 97.3% | [8]; at 11.0 µM 97% | [8]; at 33.0 µM 93% | [8]; at 100.0 µM 75% | [9]; [17] 94% | [9]; at 50.0 µM 95.2% | [10]; at 11.0 µM 97% | [10]; at 33.0 µM 93% | [10]; [17] 97% | [10]; at 50.0 µM 95.3% | [10]; at 100.0 µM 81% | [11]; at 11.0 µM 97% | [11]; at 33.0 µM 94% | [11]; at 100.0 µM 83% | [12]; at 11.0 µM 97% | [12]; at 33.0 µM 96% | [12]; at 100.0 µM 84% | [13]; at 11.0 µM 97% | [13]; at 33.0 µM 94% | [13]; at 100.0 µM 82% | [14]; [17] 94% | [14]; at 50.0 µM 96.9% | [15]; at 11.0 µM 98% | [15]; at 33.0 µM 95% | [15]; at 100.0 µM 80%
inactive: [1]; at 1.2 µM 1% | [1]; at 3.7 µM -2% | [2]; at 1.2 µM -1% | [2]; at 3.7 µM 1% | [2]; at 11.0 µM -1% | [2]; at 33.0 µM -3% | [2]; at 100.0 µM -8% | [3]; at 1.2 µM -2% | [3]; at 3.7 µM 0% | [4]; at 1.2 µM 4% | [4]; at 3.7 µM 16% | [5]; at 1.2 µM -1% | [5]; at 3.7 µM 16% | [5]; [16] 53% | [6]; at 1.2 µM 1% | [6]; at 3.7 µM 19% | [7]; [16] 66% | [8]; at 1.2 µM 2% | [8]; at 3.7 µM 26% | [9]; [16] 51% | [10]; at 1.2 µM 3% | [10]; at 3.7 µM 8% | [10]; [16] 35% | [11]; at 1.2 µM 1% | [11]; at 3.7 µM -1% | [12]; at 1.2 µM 0% | [12]; at 3.7 µM 8% | [13]; at 1.2 µM 0% | [13]; at 3.7 µM 14% | [14]; [16] 63% | [15]; at 1.2 µM -2% | [15]; at 3.7 µM 25%

O=[N+]([O-])c1cccc2nc3ccccc3c(NCCC[N+]3([O-])CCOCC3)c12
active: [1]; at 100.0 µM 87% | [2]; at 33.0 µM 79% | [2]; at 100.0 µM 92% | [3]; at 100.0 µM 85% | [4]; at 11.0 µM 88% | [4]; at 33.0 µM 94% | [4]; [17] 92% | [4]; at 50.0 µM 83.4% | [4]; at 100.0 µM 95% | [5]; at 11.0 µM 89% | [5]; at 33.0 µM 97% | [5]; [17] 98% | [5]; at 50.0 µM 82.8% | [5]; at 100.0 µM 97% | [6]; at 3.7 µM 87% | [6]; at 11.0 µM 96% | [6]; at 33.0 µM 98% | [6]; at 100.0 µM 97% | [7]; [16] 73% | [7]; [17] 93% | [7]; at 50.0 µM 79.6% | [8]; at 100.0 µM 91% | [9]; [16] 86% | [9]; [17] 98% | [9]; at 50.0 µM 94.6% | [10]; [17] 75% | [10]; at 100.0 µM 84% | [11]; at 100.0 µM 93% | [12]; at 100.0 µM 92% | [13]; at 3.7 µM 79% | [13]; at 11.0 µM 85% | [13]; at 33.0 µM 89% | [13]; at 100.0 µM 93% | [14]; [16] 71% | [14]; [17] 98% | [14]; at 50.0 µM 94.5%
inactive: [1]; at 1.2 µM -78% | [1]; at 3.7 µM 5% | [1]; at 11.0 µM 16% | [1]; at 33.0 µM 47% | [2]; at 1.2 µM 6% | [2]; at 3.7 µM 19% | [2]; at 11.0 µM 42% | [3]; at 1.2 µM 1% | [3]; at 3.7 µM 5% | [3]; at 11.0 µM 17% | [3]; at 33.0 µM 55% | [4]; at 1.2 µM 37% | [4]; at 3.7 µM 65% | [4]; [16] 37% | [5]; at 1.2 µM 7% | [5]; at 3.7 µM 41% | [5]; [16] 9% | [6]; at 1.2 µM 38% | [8]; at 1.2 µM -15% | [8]; at 3.7 µM -13% | [8]; at 11.0 µM 10% | [8]; at 33.0 µM 55% | [10]; at 1.2 µM -9% | [10]; at 3.7 µM -13% | [10]; [16] -6% | [10]; at 11.0 µM -9% | [10]; at 33.0 µM 14% | [10]; at 50.0 µM 34.4% | [11]; at 1.2 µM -3% | [11]; at 3.7 µM -1% | [11]; at 11.0 µM 3% | [11]; at 33.0 µM 34% | [12]; at 1.2 µM 1% | [12]; at 3.7 µM 5% | [12]; at 11.0 µM 21% | [12]; at 33.0 µM 62% | [13]; at 1.2 µM 63%
